Laboratory results published in the supplement of paper PMC9801561.
A number with no mark means an inactive call.

test system: Escherichia coli Nissle 1917; assay: DuctApe activity index of respiration/growth curve (0 no growth to 9 maximum) (index 0-9); higher = more growth / nutrient utilisation, active = 3 or more; extreme values may be limits of the assay; settings: nutrient role: C-Source, carbohydrate; incubation: 48 h, 37 °C
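Also: biolog PM4 phosphorus and sulfur plates, tetrazolium violet dye reduction read in the OmniLog every 15 min, kinetic curves scored by DuctApe, each plate run in triplicate.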

Compound	DuctApe activity index
Cc1cn([C@H]2C[C@H](O)[C@@H](CO)O2)c(=O)[nH]c1=O [Thymidine]	8.67 (active)
CC(=O)N[C@@H]1C(O)O[C@H](CO)[C@@H](O)[C@@H]1O (stereo partly drawn) [N-Acetyl-D-Mannosamine]	7.67 (active)
CC(=O)N[C@H]1C(O)O[C@H](CO)[C@H](O)[C@@H]1O (stereo partly drawn) [N-Acetyl-D-Galactosamine]	8 (active)
O=P(O)(O)OC[C@H](O)CO (racemic) [DL-a-Glycerol Phosphate]	7.67 (active)
N[C@H]1C(O)O[C@H](CO)[C@@H](O)[C@@H]1O (stereo partly drawn) [D-Glucosamine]	8 (active)
O=C[C@H](O)[C@@H](O)[C@H](O)[C@H](O)COP(=O)(O)O [D-Glucose-6-Phosphate]	9 (active)
O=P(O)(O)O[C@H]1O[C@H](CO)[C@@H](O)[C@H](O)[C@H]1O [D-Glucose-1-Phosphate]	8.67 (active)
O=c1ccn([C@@H]2O[C@H](CO)[C@@H](O)[C@H]2O)c(=O)[nH]1 [Uridine]	8.67 (active)
CC(=O)N[C@@H]1[C@@H](O)[C@H](O)[C@@H](CO)O[C@@H]1O [N-Acetyl-D-Glucosamine]	8 (active)
Nc1ncnc2c1ncn2[C@@H]1O[C@H](CO)[C@@H](O)[C@H]1O [Adenosine]	8.67 (active)
O=c1[nH]cnc2c1ncn2[C@@H]1O[C@H](CO)[C@@H](O)[C@H]1O [Inosine]	9 (active)

same assay, conditions: nutrient role: sole nitrogen source (pyruvate carbon); incubation: 48 h, 37 °C

Compound	DuctApe activity index
Cc1cn([C@H]2C[C@H](O)[C@@H](CO)O2)c(=O)[nH]c1=O [Thymidine]	0
C[C@H](N)C(=O)NCC(=O)O	8 (active)
N[C@@H](Cc1c[nH]cn1)C(=O)O [L-Histidine]	0
C[C@@H](O)[C@H](N)C(=O)O [L-Threonine]	5 (active)
N[C@@H](CC(=O)O)C(=O)O [L-Aspartic acid]	8.33 (active)
NCCCC[C@H](N)C(=O)O [L-Lysine]	1
NCC(=O)O [Glycine]	6 (active)
CSCC[C@H](N)C(=O)O [L-Methionine]	6 (active)
N[C@@H](CCC(=O)O)C(=O)O [L-Glutamic acid]	8 (active)
CC(=O)N[C@@H]1C(O)O[C@H](CO)[C@@H](O)[C@@H]1O (stereo partly drawn) [N-Acetyl-D-Mannosamine]	2.33
CC(=O)N[C@H]1C(O)O[C@H](CO)[C@H](O)[C@@H]1O (stereo partly drawn) [N-Acetyl-D-Galactosamine]	2.33
N[C@H]1C(O)O[C@H](CO)[C@@H](O)[C@@H]1O (stereo partly drawn) [D-Glucosamine]	3.33 (active)
C[C@@H](N)C(=O)O [D-Alanine]	7.33 (active)
C[C@H](N)C(=O)O [L-Alanine]	8 (active)
NCCCC(=O)O [g-Amino-N-Butyric acid]	4 (active)
CC[C@H](C)[C@H](N)C(=O)O [L-Isoleucine]	1

Compound	DuctApe activity index
NC(=O)CC[C@H](N)C(=O)O [L-Glutamine]	8.33 (active)
CSCC[C@H](NC(=O)CN)C(=O)O	7 (active)
N=C(N)NCCC[C@H](N)C(=O)O [L-Arginine]	8 (active)
O=C1CC[C@@H](C(=O)O)N1 [L-Pyroglutamic acid]	0
NCC(=O)N[C@@H](CCC(=O)O)C(=O)O	8 (active)
CC(=O)N[C@@H](CCC(=O)O)C(=O)O [N-Acetyl-L-Glutamic acid]	0
N[C@H](CO)C(=O)O [D-Serine]	7.67 (active)
N[C@@H](Cc1ccccc1)C(=O)O [L-Phenylalanine]	6 (active)
CC(N)=O [Acetamide]	0
CC(C)[C@H](N)C(=O)O [L-Valine]	4 (active)
CC(C)C[C@H](N)C(=O)O [L-Leucine]	1.33
NC(=O)[C@H]1O[C@@H](O)[C@H](O)[C@@H](O)[C@@H]1O [Glucuronamide]	4.33 (active)
O=C(O)[C@@H]1CCCN1 [L-Proline]	6 (active)
O=c1ccn([C@@H]2O[C@H](CO)[C@@H](O)[C@H]2O)c(=O)[nH]1 [Uridine]	0
CC(=O)N[C@@H]1[C@@H](O)[C@H](O)[C@@H](CO)O[C@@H]1O [N-Acetyl-D-Glucosamine]	2.33
Nc1ncnc2c1ncn2[C@@H]1O[C@H](CO)[C@@H](O)[C@H]1O [Adenosine]	7.33 (active)
